The structures appear in SMILES notation. The whole screen tested about 340,000 compounds, of which about 2,300 (0.68%) were called active. Rule as the data show it: active = growth rescue above about 28% (passing the limit was not always enough); inconclusive = no clear call, values can overlap the other calls. Only a selection was taken, and actives are over-represented in it overall.

The assay in a line: rescue of yeast from PfHsp40 toxicity, primary screen, S. cerevisiae, ATP luminescence (AID 504582).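 Also: yeast W303a lacking pdr1 and pdr3 grown in galactose medium; growth measured after three days at 30 °C.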 The conditions noted are these: S. cerevisiae expressing PfHsp40, growth rescue, at 12.5 µM, hits give high values.
For `COc1ccc(CCNC(=O)COC(=O)c2cnc(Cl)c(Cl)c2)cc1`, the growth rescue was -2.56% (inactive).

For the compound `O=C(COC(=O)c1ccc(Br)o1)NC12CC3CC(CC(C3)C1)C2`, the growth rescue is 4.21% (inactive).

For the compound `CCN(C(=O)C1CCCN(c2nc(-c3ccc(OC)cc3)no2)C1)c1ccc(OC)cc1` (stereo not given), the growth rescue was 61.7% (active).

In the case of `COC(=O)c1c(C)c(C)nc(N)c1C#N`, the growth rescue was 0.0365% (inactive).

Turning to `COc1ccc(-n2cnc3cc(C(=O)NC4CCCC4)ccc32)cc1`, the growth rescue was 3.16% (inactive).

As to `CC(=O)OCc1cc(=O)n(C)c(=O)n1C`, the growth rescue is -0.117% (inactive).

As for `CCN(CC)C(=O)COc1coc(CN2CCN(Cc3ccccc3)CC2)cc1=O`, the growth rescue is -0.869% (inactive).

Consider `CCOc1ccc(C(CC(=O)O)NC(=O)Cc2ccccc2)cc1OC` (stereo not given), for which the growth rescue is -0.249% (inactive).

For `CCOC(=O)c1cnc(-n2nc(C)cc2C)nc1NNc1cc(C)nc(-c2ccccc2)n1`, the growth rescue is 0.854% (inactive).

With `S=c1c2[nH]cnc2ncn1CCSc1ncnc2nc[nH]c12`, the growth rescue is -2.56% (inactive).

Turning to `CCN([C@H](CO)C(C)C)S(=O)(=O)c1ccccc1Br`, the growth rescue was -0.487% (inactive).

`CN(C)C=NC(=O)c1cccn1-c1ncc(C(F)(F)F)cc1Cl`: the growth rescue is -0.737% (inactive).

As to `CCC(C(=O)OC)n1cnc2scc(-c3ccc(C)cc3)c2c1=O` (stereo not given), the growth rescue is 49.2% (active).

Consider `O=C(COC(=O)CCOc1ccccc1)Nc1cc(S(=O)(=O)N2CCCCC2)ccc1Cl`, for which the growth rescue is 1.68% (inactive).

Consider `Cc1ccc(NC(=O)COc2ccc(/C=N\NC(=O)c3cccnc3)cc2)cc1C`, for which the growth rescue is -0.012% (inactive).

On to `O=C(NNC(=O)c1cc(S(=O)(=O)N2CCCCC2)ccc1Cl)c1ccccc1O`, for which the growth rescue was 91.7% (active).

In the case of `CCOc1ccc(-c2nc(N)ncc2-c2ccccc2OC)c(O)c1`, the growth rescue was 1.96% (inactive).

Consider `Cc1ccc(C)c2[nH]c(=O)c(CN(Cc3cccnc3)C(=S)NCc3ccco3)cc12`, for which the growth rescue was 0.529% (inactive).

For the compound `C/C(=N\NC(=O)c1ccc(NS(=O)(=O)c2cccs2)cc1)c1ccc2ccccc2c1`, the growth rescue is -0.368% (inactive).

As to `CC(=NCc1ccc2c(c1)OCO2)C1=C(O)c2ccccc2C1=O`, the growth rescue is 47.2% (active).

Take `CCCCCC(=O)N1CCN(S(=O)(=O)c2ccc3c(c2)OCCCO3)CC1`: the growth rescue is 1.79% (inactive).

On to `CN(C)CC1Oc2ccccc2OC1(O)c1ccccc1` (stereo not given), for which the growth rescue is 472% (active).

With `COc1ccc2[nH]c3c(C)c4cc[n+](C)cc4c(C)c3c2c1`, the growth rescue was 122% (active).

`Cc1ccc2c(c1)C(c1ccccc1)N(C(=O)c1ccc(F)cc1)CC(=O)N2` (stereo not given): the growth rescue was 0.27% (inactive).

As to `CCCCNC(=O)CSc1nccn1Cc1ccccc1`, the growth rescue was 0.912% (inactive).

Regarding `COCCN1C(=O)C(=O)/C(=C(/O)c2ccc(S(=O)(=O)N3CCOCC3)cc2)C1c1ccc(O)c(OC)c1` (stereo not given), the growth rescue is -0.794% (inactive).

Regarding `Oc1ccccc1C1=NN(c2ccccc2)C(c2ccccc2)C1` (stereo not given), the growth rescue was 134% (active).

On to `O=C(Nc1ccc(OC(F)(F)F)cc1)c1ccc2c(c1)no[n+]2[O-]`, for which the growth rescue was 178% (active).

Take `COc1ccc(C2N=C(N)N=C(N)N2c2ccccc2)cc1OC` (stereo not given): the growth rescue was 0.038% (inactive).

Take `Oc1c(C(c2ccccn2)N2CCOCC2)ccc2cccnc12` (stereo not given): the growth rescue is 457% (active).

In the case of `COc1cc2c(cc1OC)C(C)N(S(=O)(=O)c1cnc(Cl)c(Cl)c1)CC2` (stereo not given), the growth rescue was 1.43% (inactive).

For `COc1ccc(C(=O)CN2C(=O)NC(C)(c3ccc(C)cc3)C2=O)cc1OC` (stereo not given), the growth rescue is 0.439% (inactive).

`COc1ccc2c(c1)C=CC1(O2)N(CCO)c2ccccc2C1(C)C` (stereo not given): the growth rescue was -0.159% (inactive).

With `Cc1cccc(N2CCN(C(=O)CN(C)S(=O)(=O)c3ccc4c(c3)CCC(=O)N4)CC2)c1C`, the growth rescue was -1.62% (inactive).

As to `COc1ccc(CNC(=O)COC(=O)c2sccc2C)cc1OC`, the growth rescue was -0.071% (inactive).

As to `Cc1c(C(=O)N(C)CCc2cnn(C)c2)oc2c(F)cccc12`, the growth rescue was 6.8% (inactive).

Regarding `COC(=O)c1nc(NC(=O)c2ccc(C(C)(C)C)cc2)n[nH]1`, the growth rescue is 0.045% (inactive).

Turning to `Cn1c(CC2Sc3ccccc3NC2=O)nnc1SCC(=O)c1ccc(Cl)cc1` (stereo not given), the growth rescue was -0.256% (inactive).

For the compound `CCOc1ccc(NC(=O)N2CC=C(n3c(=O)[nH]c4ccccc43)CC2)cc1`, the growth rescue is -0.78% (inactive).

As to `CC1(C)NC(=O)N(CCCCSc2ccc(Cl)cc2)C1=O`, the growth rescue was 0.18% (inactive).

For `CCNC(=O)c1cnn(-c2ccccc2)c1-c1ccccc1`, the growth rescue is -3.15% (inactive).

As for `COc1ccc2[nH]c3c(c2c1)CCN[C@H]3C`, the growth rescue is -1.47% (inactive).

As to `O=C(Cn1cnc2c(nnn2-c2ccccc2)c1=O)N1CCC(Cc2ccccc2)CC1`, the growth rescue is -0.205% (inactive).

In the case of `CCc1cc(C(N)=O)c(NC(=O)c2ccc(OC)cc2)s1`, the growth rescue was 648% (active).

For the compound `Cc1nc(Cl)c(C#N)c2c1CCCC2`, the growth rescue was 0.263% (inactive).

As for `CC(Oc1cccc(NC(=O)c2cccs2)c1)C(=O)c1ccccc1` (stereo not given), the growth rescue was 3.27% (inactive).

Consider `Cc1ccc(-c2nn(C(C)(C)C)c3ncnc(N)c23)cc1`, for which the growth rescue was 263% (active).

As to `CCC(C(=O)NCCC(C)C)N(Cc1ccccc1Cl)C(=O)c1snc(C(N)=O)c1N` (stereo not given), the growth rescue was 0.982% (inactive).

As to `CCCNC(=O)CSc1nc(Cc2ccccc2)nc2ccccc12`, the growth rescue was 1.34% (inactive).

With `CC(=O)N1N=C(c2ccncc2)OC1(Cc1ccccc1)Cc1ccccc1`, the growth rescue was -0.493% (inactive).

For `COc1cccc(-n2c(=S)sc3c(=O)n(-c4ccccc4C)c(SCC(=O)O)nc32)c1`, the growth rescue was -1.96% (inactive).

Regarding `COc1ccccc1CNC(=O)C1CCN(C(=O)[C@@H]2Cc3ccccc3CN2)CC1`, the growth rescue was -0.254% (inactive).

With `S=C(NCCCc1ccccc1)Nc1ccc(Br)cc1`, the growth rescue is 263% (active).

As to `Cc1ccc(-c2nc(CSCC(=O)NC3CCN(Cc4ccccc4)CC3)c(C)o2)cc1`, the growth rescue is 0.251% (inactive).

For the compound `O=c1[nH]c2cccnc2n(CCNc2ncc(C(F)(F)F)cc2Cl)c1=O`, the growth rescue is -1.76% (inactive).

For `O=C(OCC(=O)c1c[nH]c2ccccc12)c1cccc(O)c1`, the growth rescue was -0.5% (inactive).

`CN1CCN(c2nc(Nc3ccc(O)cc3)nc3ccccc23)CC1`: the growth rescue was -0.529% (inactive).

Consider `CCOC(=O)C1CCN(Cc2coc3ccc(Cl)cc3c2=O)CC1`, for which the growth rescue is -0.75% (inactive).

As for `CN1CCN(C(=O)N2c3ccccc3CCc3ccccc32)CC1`, the growth rescue was -1.45% (inactive).

As to `CCOC(=O)c1ccccc1NC(=O)COC(=O)CCC(=O)N1CCOCC1`, the growth rescue was -0.942% (inactive).

Values taken from PubChem BioAssay AID504582 (Broad Institute, 2011).
